Sampled rows, rich in hits. Any-hit rate of the full collection: about 19%.
AMA1 RON2 block = qHTS for Inhibitors of AMA1-RON; Towards Development of Antimalarial Drug Lead: Primary Screen. AlphaScreen AMA1-biotinylated RON2 peptide binding. 360,000 compounds, 0.2% hits. Plasmodium falciparum AMA1 (3D7) - RON2 peptide interaction. Potency, µM (highest dose often 58.2 µM), for the others: top-dose activity change, negative = inhibition, actives largely listed as inhibitors;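 further: potency means the concentration at half of the fitted maximal effect; 0% = vehicle wells and -100% = peptide control; nearly all actives have a fitted effect of over 45% in size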
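AMA1 (3D7) with his tag at 25 nM final met compounds first, then biotinylated RON2 peptide at 25 nM; detection used donor plus acceptor beads, 10 µg/mL apiece, read by AlphaScreen after 30 min at room temperature.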
CHX counter = Cycloheximide Counterscreen for Small Molecule Inhibitors of Shiga Toxin | cell reporter, cycloheximide protein synthesis inhibition counterscreen | AID 2314, 2010 | 300,000 compounds, 12% hits | max response, %; in the data active means max response mostly above about 13%, no sharp cut-off; inactive means mostly below about 14%; further: read at 38.3 µM for the half of the compounds with a filed dose; 0% is about no effect
Pf growth 96h = Primary qHTS for delayed death inhibitors of the malarial parasite plastid, 96 hour incubation; Potency, µM (highest dose often 28.7 µM), for the others: at the top dose activity change, negative = inhibition, actives largely listed as inhibitors; 320,000 compounds, 6.9% hits; AID 504834, 2011; P. falciparum luciferase reporter growth, 96 h; further: potency means the concentration at half of the fitted maximal effect; on the % scale 0 is the no-effect control and ±100 the full control effect
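96 h incubation, 37 C, 5% CO2, of luciferase-reporter P. falciparum-infected RBCs (2% hematocrit, 0.05% parasitemia final) with test compounds; endpoint luminescence.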
Shiga toxin inh = A qHTS for Small Molecule Inhibitors of Shiga Toxin; inhibition, % at 38.7 µM; 290,000 compounds, 9.2% hits; Vero cells, Shiga toxin protein synthesis inhibition reporter; in the data active means inhibition mostly above about 28%, no sharp cut-off; inactive means mostly below about 43%; further: 0% is about no effect
SARS PLP yeast = qHTS of Yeast-based Assay for SARS-CoV PLP; S. cerevisiae expressing SARS-CoV PLpro, growth rescue; Potency, µM (top dose mostly 32.9 µM), inactives show at the highest dose activity, positive = growth rescue, actives largely listed as activators; 330,000 compounds, 0.19% hits; calls by dose curve; further: potency means the concentration at half of the fitted maximal effect; 0% is about no effect; nearly all actives have a fitted effect of over 55% in size
Pf growth 48h = Primary qHTS for delayed death inhibitors of the malarial parasite plastid, 48 hour incubation. 310,000 compounds, 5.9% hits. P. falciparum luciferase growth in erythrocytes, 48 h. Potency, µM (highest dose often 28.7 µM), inactives show at the highest dose activity change, negative = inhibition, actives largely listed as inhibitors; further: potency means the concentration at half of the fitted maximal effect; on the % scale 0 is the no-effect control and ±100 the full control effect
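Erythrocytes infected with P. falciparum carrying an integrated firefly luciferase reporter (2% hematocrit, 0.1% parasitemia final) were exposed to compounds in RPMI 1640 with 0.5% Albumax at 37 C, 5% CO2. Growth inhibition was scored as reduced luminescence.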
The depositor's hits bear a star; i = inactive; ? = inconclusive; . = not tested or not shown; [ ] = dose if it differs, or a comment. Unless noted, the call rests on the fitted dose curve; in most records, active means well fitted curve in the direction sought with a large enough effect; inconclusive means small, poorly fitted or top-dose-only effect, or another doubt; inactive means no such curve, though single readings can be large; an effect the other way counts as inactive or inconclusive.

SMILES	AMA1 RON2 block	CHX counter	Pf growth 96h	Shiga toxin inh	SARS PLP yeast	Pf growth 48h
Nc1ccc(C(=O)N/N=C\c2ccc(OC(=O)c3ccccc3Cl)cc2)cc1	14%	38*	15%	21	5%	34%
O=C1[C@@H]2Cc3c([nH]c4ccccc34)C(c3ccccc3)N2C(=O)CN1C1CC1 (stereo partly drawn)	-21%	-4	?	-6	0%	?
CCCC(C(=O)Nc1ccc(S(=O)(=O)N2CCOCC2)cc1)c1ccccc1 (stereo not drawn)	-5%	.	9.3µM*	.	-10%	13µM*
COc1ccc(CNC(=O)COC(=O)c2ccc(S(=O)(=O)NCc3ccco3)cc2)cc1	2%	.	.	.	-1%	.
Cc1ccc(NC(=S)N/N=C/c2c(Cl)cccc2Cl)c(C)c1	4%[2.32 µM]	16	?	29	3%	14%
N/C(=N\c1nc2ccccc2o1)NC(=O)c1ccc([N+](=O)[O-])cc1	82%	-3	29%	12	-1%	15%
COc1ccc(/C=C/C(=O)N[C@H](C(=O)O)C(C)C)cc1	-14%	7	15%	-6	2%	15%
CC1CCN(CCCNC(=O)c2cc3c(Cl)nc4ccccc4c3s2)CC1	-2%	-6	9%	-6	-2%	?
O=c1cc(-c2ccc(F)cc2F)[nH]c2ccc(F)cc12	.	21	.	i	.	.
C/C(=N\Nc1cc(C(F)(F)F)ccc1Cl)c1ccccc1O	8%	4	-39%	13	11%	?
CC(C)(CO)NCc1cc(Br)ccc1OCc1ccccc1	-7%	-6	.	-24	4%	10µM*
CC(=O)N1CCOc2cc(S(=O)(=O)Nc3c(C)cccc3C(C)C)c(Cl)cc21	.	.	5.2µM*	.	-4%	8.3µM*
COc1ccc(C2c3cc(OC)c(OC)cc3CC3C(=O)OCC32)cc1OC (stereo not drawn)	-10%	.	.	.	.	.
Cc1nc2cc(NCc3ccccc3O)ccc2n1Cc1ccccc1	3%	69*	?	92*	-1%	?
COc1ccc(C(=O)O/N=C(\N)c2ccccc2Cl)cc1OC	12%	33*	5.2µM*	159*	-6%	10%[0.00184 µM]
O=C(c1cccc(Br)c1)N1CCN(C(=O)N2CCOCC2)CC1	1%	-1	18%	6	9%	7%
CCc1c(C)nc(SCC(=O)N2CCCCC2C)[nH]c1=O (stereo not drawn)	6%	3	7.4µM*	10	1%	-1%
COc1cc(C(=O)N/N=C(\C)c2ccc3c(c2)OCO3)cc(OC)c1OC	14%	4	5%	-23	0%	7%
O=C(COC(=O)c1ccc(S(=O)(=O)NCc2ccco2)cc1)c1ccccc1	-9%	-1	4%	17	11%	14%
O=C(c1ccc2c(c1)OCO2)[C@@H]1[C@@H]2C(=O)N(C3CCCCC3)C(=O)[C@@H]2C2c3ccccc3C=CN21 (stereo partly drawn)	0%	6	4.7µM*	21	-6%	6.6µM*
CN(C)CCN(C(=O)c1cc(Cl)sc1Cl)c1nc2ccc(F)cc2s1	-16%	-3	14%	33	-14%	57%
COC(=O)CSc1nnc2n1C(C)(C)Cc1ccccc1-2	8%	-1	14%	-8	4%	1%
Cc1ccc(-c2onc3ccc(C4(C)OCCO4)cc23)cc1	-6%	-5	.	-23	?	9%
Cc1ccc(C(=O)N/N=C/c2ccoc2)cc1C	105%	41*	-19%	63*	-8%	6%
Fc1ccc(CSc2nc3ncccc3[nH]2)cc1	4%	30*	.	71*	-26%	?
Oc1c(CN2CCCCC2)ccc2cccnc12	-93%	.	.	.	.	.
Cc1nc(-c2cc(-c3nc(-c4ccc(C(F)(F)F)cc4)no3)no2)cs1	-3%	9	3%	11	1%	0.66µM*
